The structures appear in SMILES notation. The source made the active and inactive calls. How the source made its calls: active means hit-call score of the fitted dose curve at least 0.9, where 1 is the maximum; inactive means score below 0.9.

This assay can be described thus: ERF_TW_NR_rI2: Eurofins (ERF) Radioligand Binding LeadHunter Assay for rat Imidazoline I2 Central Antagonism. The procedure: ERF_TW_NR_rI2 is a biochemical, single-readout assay that uses extracted gene-proteins in a cell-free assay. Measurements were taken 0.5 hour after chemical dosing in a 96-well plate. See Imidazoline I2, Central Rat Binding (Antagonist Radioligand) Assay, Panlabs.ERF_TW_NR_rI2 is an assay component calculated from the ERF_TW_NR_rI2 assay. It is designed to measure radioligand binding using a type of binding reporter as detected by scintillation counting with radiometry technology.Data from the assay component ERF_TW_NR_rI2 was analyzed at the assay endpoint, ERF_TW_NR_rI2, in the positive analysis fitting direction relative to DMSO as the negative control and baseline of activity. Using a type of binding reporter, loss-of-signal activity can be used to understand changes in radioligand binding as they relate to gene NISCH (homolog). To generalize the intended target to other relatable targets, this assay endpoint is annotated to the oxidoreductase intended target family, where the subfamily is imidazoline receptor.
Brains (except cerebella) of male Wistar derived rats weighing 175 +/- 25 g are used to prepare imidazoline I2 receptors in modified Tris-HCl buffer pH 7.4. A 15 mg aliquot is incubated with 2 nM [3H] Idazoxan for 30 minutes at 25C. […] Membranes are filtered and washed, the filters are then counted to determine [3H] […]
Regarding `COc1cc(CCC(=O)CC(=O)CCc2ccc(O)c(OC)c2)ccc1O`, the result was inactive.

Source of the values: PubChem BioAssay AID2284200 (EPA ToxCast).
